These are literature values, as cited in PubChem BioAssay AID977611.

By Kd is commonly meant the constant that tells how readily two partners part at equilibrium.

The data set in a line: PubChem AID 977611. The settings on record: PDB protein-ligand complexes, literature Kd.

Hit rate of the full screen: of about 3,900 compounds, about 3,900 (100%) were called active. No cut-off is given here; in the data, nearly all actives have Kd up to about 4200 µM. The set was probably picked from earlier hits. The list shows a part of the results. *1 amine or outer side, *2 acyl side, *3 side chain or, on linkers, in order; H or OH if unused. Where a SMILES comes first, the peptide text is derived from it. Square brackets hold non-standard residues; d marks the D form. Peptide text beside a SMILES is read from it. [ ]: non-standard residue; d: D form. X1 = O=C([C@H](Cc1ccc(O[P+](O)(O)O)cc1)N[*:1])[*:2]; Thr(P(OH)3+) = C[C@@H](O[P+](O)(O)O)[C@H](N)C(=O)O; Lys(Me3) = C[N+](C)(C)CCCC[C@H](N)C(=O)O; Orn(CH(NH2)2) = NC(N)NCCC[C@H](N)C(=O)O; ΔPro = O=C(O)[C@@H]1C=CCN1

Turning to `C[C@H](NC(=O)[C@@H](NC(=O)[C@H](CCC(N)=O)NC(=O)[C@@H](N)CCCCN)[C@@H](C)O)C(=O)N[C@@H](CCCNC(N)N)C(=O)N[C@@H](CCCC[N+](C)(C)C)C(=O)N[C@@H](CO)C(=O)O` (H-KQTA[Orn(CH(NH2)2)][Lys(Me3)]S-OH), the dissociation constant Kd (protein: Chromo domain-containing protein 1, Chp1, PDB entry 3g7l) was 0.19 µM (active).
Take `C[C@H](N)C(=O)N[C@@H](CCCNC(N)N)C(=O)N[C@H](C(=O)N[C@@H](CCCC[N+](C)(C)C)C(=O)N[C@@H](CCC(N)=O)C(=O)N[C@H](C(=O)N[C@@H](C)C(=O)N[C@@H](CCCNC(N)N)C(=O)N[C@@H](CCCCN)C(=O)N[C@@H](CO)C(=O)N[C@H](C=O)[C@@H](C)O)[C@@H](C)O)[C@@H](C)O`: under “protein: Inhibitor of growth protein 4( ING4) PHD domain, PDB entry 2pnx”, the Kd was 7.9 µM (active).
With `N[C@H]1[C@H](O[C@H]2[C@H](O)[C@@H](N)[C@H](O[C@H]3[C@H](O)[C@@H](N)[C@H](O[C@H]4[C@H](O)[C@@H](N)[C@H](O[C@H]5[C@H](O)[C@@H](N)C(=O)O[C@@H]5CO)O[C@@H]4CO)O[C@@H]3CO)O[C@@H]2CO)O[C@H](CO)[C@@H](O)[C@@H]1O`, the Kd (protein: Ostrinia furnacalis Group I chitinase catalytic domain, PDB entry 3wqw) was 5.9 µM (active).
As for `N[C@@H]1[C@@H](O)[C@H](O[C@@H]2O[C@H](CO)[C@@H](O[C@@H]3O[C@H](CO)[C@@H](O[C@@H]4O[C@H](CO)[C@@H](O[C@@H]5O[C@H](CO)[C@@H](O)[C@H](O)[C@H]5N)[C@H](O)[C@H]4N)[C@H](O)[C@H]3N)[C@H](O)[C@H]2N)[C@@H](CO)O[C@H]1O`, the Kd (protein: Ostrinia furnacalis Group I chitinase catalytic domain, PDB entry 3wqv) was 6.2 µM (active).
Turning to H-AEVFYVDGA-OH, the Kd (protein: HIV-1 protease, PDB entry 2nxl) is 0.54 µM (active).
In the case of H-AETFYVD-OH, under “protein: protease, tethered dimer, PDB entry 4ep2”, the Kd is 4.43 µM (active).
Regarding H-ATFYVA-OH, the Kd (protein: protease, tethered dimer, PDB entry 4eqj) was 2.52 µM (active).
Take H-AQTFYVDG-OH: the equilibrium dissociation constant (Kd) (protein: HIV-1 protease, PDB entry 2nxm) is 6.4 µM (active).
For `CC(C)[C@H](NC(=O)[C@H](Cc1ccc(O)cc1)NC(=O)[C@H](CC(N)=O)NC(=O)CN)C(=O)N[C@H](C(=O)N[C@H](C(=O)N[C@@H](Cc1ccc(O[P+](O)(O)O)cc1)C(=O)N[C@@H](C)C(=O)O)[C@@H](C)O)C(C)C` (H-GNYVVT[X1]A-OH), the Kd (protein: phosphotyrosine (pTyr) scaffold Fab, PDB entry 4jfx) is 0.36 µM (active).
Consider `CC[C@H](C)[C@H](NC(=O)[C@H](CCC(=O)O)NC(=O)[C@H](CCC(=O)O)NC(=O)[C@H](Cc1ccccc1)NC(=O)[C@H](CC(=O)O)NC(=O)CN)C(=O)N1CC=C[C@H]1C(=O)NCC(=O)N[C@@H](CCC(=O)O)C(=O)N[C@@H](Cc1ccc(O)cc1)C(=O)N[C@@H](C)C(=O)O` (H-GDFEEI[ΔPro]GEYA-OH), for which, where the note is “protein: thrombin alpha, PDB entry 1a3e”, the dissociation constant Kd was 0.0035 µM (active).
As to `COc1cc2c(c(OC)c1OC)C1=CCC(=O)C(=O)C=C1[C@@H](NC(C)=O)CC2`, the dissociation constant Kd (protein: Bromodomain-containing protein 4, BRD4(1), PDB entry 4lys) was 46 µM (active).
Turning to `COc1cc(/C=C/CO)ccc1O`, the Kd (protein: Coniferyl alcohol 9-O-methyltransferase, PDB entry 4e70) was 5.26 µM (active).
`CC(C)[C@H](NC(=O)[C@H](Cc1ccc(O)cc1)NC(=O)[C@H](CC(N)=O)NC(=O)CNC(=O)[C@@H](N)CCCCN)C(=O)N[C@H](C(=O)N[C@H](C(=O)N[C@H](C(=O)N[C@@H](Cc1cnc[nH]1)C(=O)O)[C@@H](C)O[P+](O)(O)O)[C@@H](C)O)C(C)C` (H-KGNYVVT[Thr(P(OH)3+)]H-OH): under “protein: phosphoserine/threonine (pSTAb) scaffold Fab, PDB entry 4jg1”, the Kd is 0.232 µM (active).
With `CC(C)[C@H](NC(=O)[C@H](Cc1ccc(O)cc1)NC(=O)[C@H](CC(N)=O)NC(=O)CNC(=O)[C@@H](N)CCCCN)C(=O)N[C@H](C(=O)N[C@H](C(=O)N[C@@H](CO[P+](O)(O)O)C(=O)N[C@@H](Cc1cnc[nH]1)C(=O)O)[C@@H](C)O)C(C)C`, the Kd (protein: phosphoserine (pSAb) scaffold Fab, PDB entry 4jfz) is 0.071 µM (active).
`CC(C)[C@H](NC(=O)[C@H](Cc1ccc(O)cc1)NC(=O)[C@H](CC(N)=O)NC(=O)CNC(=O)[C@@H](N)CCCCN)C(=O)N[C@H](C(=O)N[C@H](C(=O)N[C@@H](CO[P+](O)(O)O)C(=O)O)[C@@H](C)O)C(C)C`: for the setting “protein: phosphoserine/threonine (pSTAb) scaffold Fab, PDB entry 4jg0”, the dissociation constant Kd was 0.172 µM (active).
Take `C[C@@H]1O[C@@H](Oc2c(-c3ccc(O)c(O)c3)oc3cc(O)cc(O)c3c2=O)[C@H](O)[C@H](O)[C@H]1O`: the dissociation constant Kd (protein: Ribosomal protein S6 kinase alpha-3, PDB entry 4gue) was 5.8 µM (active).
Regarding `CC1=CC(N)c2ccccc2N1CCCCCCCCCCN1c2ccccc2C(N)=CC1C` (centres undefined), under “protein: Putative regulatory protein, PDB entry 3vw0”, the dissociation constant (Kd) was 21.2 µM (active).
On to `Cc1cc(=N)c2ccccc2n1CCCCCCCC/C=C/N1c2ccccc2C(N)=CC1C` (centres undefined), for which the Kd (protein: Chitinase A, PDB entry 3arp) is 0.07 µM (active).
For `Cc1cc(=N)c2ccccc2n1CCCCCCCCCCN1c2ccccc2C(N)=CC1C` (centres undefined), for the setting “protein: Chitinase A(W275G mutant), PDB entry 3art”, the Kd is 37 µM (active).
